Reference: ChEMBL document CHEMBL3988442, “University of Dundee, Small-Polar-MMV Screening Library” (2021)
In all, about 53,000 compounds went through this assay and about 900 (1.7%) showed an effect of 50% or more. The full list was thinned out, with strong results kept by preference.

Test system: Mycobacterium tuberculosis
Experiment: Cornell - Phenotypic assay to identify agents that inhibit growth of Mycobacterium tuberculosis
Format: functional
Design: scale not given: direction of the effect not stated beside the values
Conditions: 10 mM as filed; unlikely as a test dose

| Structure (SMILES) | Percent Effect |
| --- | --- |
| CCSc1nc2ccccc2c(=O)n1OCC(=O)OC | 74.42% |
| CCN(Cc1ccco1)C(=O)c1cc(OC)c2c(c1)OCCO2 | 11.52% |
| Cc1cc(NC(=O)CN2CCCC2Cn2nc(C)nc2C)on1 (stereo not given) | 9.67% |
| CCCNC(=O)CNC(=O)c1scnc1C | -19.92% |
| Cc1cc(C)c(C(=O)N2CCCC(C(=O)CCc3ccccc3)C2)cn1 (stereo not given) | 16% |
| CCn1nnnc1-c1cccc(NCc2nc(C)ccc2O)c1 | 4.577% |
| CCC(O)CN1CCN(C(=O)c2ccc(Cn3cccc3)cc2)CC1 (stereo not given) | -35.22% |
| O=S(=O)(Cc1ccccc1Cl)N1CCC2(CC1)OCCS2 | 47.83% |
| COc1ccccc1OC1CN(C(=O)c2ccc(C(C)=O)s2)C1 | -4.28% |
| Cc1ncc2c(n1)CN(CC(=O)Nc1cccnc1)CC2 | -17.74% |
| COCCC(=O)NCc1ccc(-c2ccccc2C(=O)O)nc1 | 47.85% |
| O=C(c1cc(COc2ccc3c(c2)OCO3)[nH]n1)N1CCCCO1 | 15.85% |
| Cc1nn(C)c(N(C)C)c1CNCc1nnc2n1CCCCC2.Cl | 67.58% |
| Clc1cc(CN2CCCN3CCCC3C2)c2ncccc2c1 (stereo not given) | 58.38% |
| Cc1cccc(CS(=O)(=O)c2nnc([C@@H](N)Cc3ccccc3)o2)c1.Cl | -11.8% |
| CNC(=O)NCC1CCC2(CCN(C(=O)c3ccccc3)CC2)CO1 (stereo not given) | 2.943% |
| CCn1ncc(CN(C)C(=O)c2cc(C(F)(F)F)n(C)n2)c1C | 9.297% |
| CC(=O)c1ccc(-n2c(C)cn(CCC(=O)NC(N)=O)c2=O)cc1 | 30.44% |
| COCCn1cc(NC(=O)NC(C)Cc2c(F)cccc2F)cn1 (stereo not given) | -32.72% |
| COc1cc(-c2cc(N)ncn2)cc(OC)c1OC | 14.69% |
